Results filed as inconclusive are left out. Active and inactive are the calls of the source. Calls follow the shape of the dose curve; as a rule, active = well fitted curve in the direction sought with a large enough effect; inconclusive = small, poorly fitted or top-dose-only effect, or another doubt; inactive = no such curve, though single readings can be large; an effect the other way counts as inactive or inconclusive.

Assay [1] in a line: Quantitative High-Throughput drug screen in 47 multiple myeloma cell lines against the NCATS MIPE library collection: Delta47_JCRB cell viability assay (AID 1918925; also: nearly all actives have a fitted effect of over 45% in size). The method in brief: (§1)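 Viability readout: CellTiter-Glo luminescence following 5 min room-temperature incubation with reagent. Prior exposure: 48 h, 37C, humidified 5% CO2, 500 cells per well.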
The nature of assay [2]: Quantitative High-Throughput drug screen in 47 multiple myeloma cell lines against the NCATS MIPE library collection: AMO1_DSMZ cell viability assay (AID 1918927; also: nearly all actives have a fitted effect of over 30% in size). A digest of the protocol: as §1
Assay [3] in a line: Quantitative High-Throughput drug screen in 47 multiple myeloma cell lines against the NCATS MIPE library collection: ARP1_JJKsccF8 cell viability assay (AID 1918928; also: nearly all actives have a fitted effect of over 40% in size). The method in brief:
(§2)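 ATP readout (CellTiter-Glo), 48 h drug incubation, 37 °C/5% CO2, 500 cells per well; normalisation to DMSO (100%) and media-only (0%) controls.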

Assay [4] is described as follows: Quantitative High-Throughput drug screen in 47 multiple myeloma cell lines against the NCATS MIPE library collection: ARD_JJKsccE7 cell viability assay (AID 1918929). The method in brief: as §1
Assay [5] is described as follows: Quantitative High-Throughput drug screen in 47 multiple myeloma cell lines against the NCATS MIPE library collection: Karpas620_DSMZ cell viability assay (AID 1918959). Also: nearly all actives have a fitted effect of over 30% in size. The method in brief: (§3)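 Primary qHTS used for cherry-picking: cells at 500/well, library compounds for 48 h (37C, 5% CO2), luminescent ATP assay.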
Assay [6] is described as follows: Quantitative High-Throughput drug screen in 47 multiple myeloma cell lines against the NCATS MIPE library collection: KMM1_JCRB cell viability assay (AID 1918960). Also: nearly all actives have a fitted effect of over 30% in size. A digest of the protocol: as §2
Assay [7] can be described thus: Quantitative High-Throughput drug screen in 47 multiple myeloma cell lines against the NCATS MIPE library collection: Karpas417_ECACC cell viability assay (AID 1918961). Particulars: Karpas417 myeloma viability, CellTiter-Glo ATP luminescence, 48 h; viability (% of DMSO): at 45.8 µM (top of the series). The method in brief:
(§4)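 We plated 500 myeloma cells per well, pinned in MIPE 4.0 compounds, and incubated for 48 hours at 37C. ATP was then quantified with CellTiter-Glo, with DMSO and media-only wells defining 100% and 0%.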
On the technique in general: ATP-based viability assays read luminescence as a measure of living cells.

Assay [8] in a line: Quantitative High-Throughput drug screen in 47 multiple myeloma cell lines against the NCATS MIPE library collection: KHM11_PLB cell viability assay (AID 1918962). Also: nearly all actives have a fitted effect of over 35% in size. A digest of the protocol:
as §3

Assay [9] can be described thus: Quantitative High-Throughput drug screen in 47 multiple myeloma cell lines against the NCATS MIPE library collection: JIM3_ECACC cell viability assay (AID 1918963; also: nearly all actives have a fitted effect of over 35% in size). The method in brief: as §3
A short description of assay [10]: Quantitative High-Throughput drug screen in 47 multiple myeloma cell lines against the NCATS MIPE library collection: INA6_PLB cell viability assay (AID 1918965; also: nearly all actives have a fitted effect of over 55% in size). The method in brief:
as §4

Assay [11] can be described thus: Quantitative High-Throughput drug screen in 47 multiple myeloma cell lines against the NCATS MIPE library collection: JJN3_DSMZ cell viability assay (AID 1918966; also: nearly all actives have a fitted effect of over 50% in size). The method in brief: as §1
Assay [12] can be described thus: Quantitative High-Throughput drug screen in 47 multiple myeloma cell lines against the NCATS MIPE library collection: H1112_PLB cell viability assay (AID 1918967; also: nearly all actives have a fitted effect of over 30% in size). The method in brief:
as §1

Assay [13] in a line: Quantitative High-Throughput drug screen in 47 multiple myeloma cell lines against the NCATS MIPE library collection: Karpas25_ECACC cell viability assay (AID 1918968; also: nearly all actives have a fitted effect of over 35% in size). The method in brief: as §1
Assay [14] is described as follows: Quantitative High-Throughput drug screen in 47 multiple myeloma cell lines against the NCATS MIPE library collection: KMS12BM_JCRB cell viability assay (AID 1918971). Also: nearly all actives have a fitted effect of over 35% in size. The method in brief:
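Myeloma cells (500 per well) were exposed to MIPE 4.0 compounds by pin transfer and incubated 48 hours at 37C, 5% CO2. Viability was read as ATP by CellTiter-Glo luminescence, normalised to DMSO (100%) and media-only (0%) wells.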

Assay [15] is described as follows: Quantitative High-Throughput drug screen in 47 multiple myeloma cell lines against the NCATS MIPE library collection: KMS12PE_JCRB cell viability assay (AID 1918972). Also: nearly all actives have a fitted effect of over 30% in size. A digest of the protocol: as §4
A short description of assay [16]: Quantitative High-Throughput drug screen in 47 multiple myeloma cell lines against the NCATS MIPE library collection: KMS20_JCRB cell viability assay (AID 1918973). Also: nearly all actives have a fitted effect of over 45% in size. A digest of the protocol: as §1
Assay [17] can be described thus: Quantitative High-Throughput drug screen in 47 multiple myeloma cell lines against the NCATS MIPE library collection: KMS21BM_JCRB cell viability assay (AID 1918974). The settings on record: ATP luminescence, 48 h; viability: at 45.8 µM (top of the series) unless noted. The method in brief: as §1
Assay [18] is described as follows: Quantitative High-Throughput drug screen in 47 multiple myeloma cell lines against the NCATS MIPE library collection: KMS27_JCRB cell viability assay (AID 1918970). Also: nearly all actives have a fitted effect of over 30% in size. A digest of the protocol:
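CellTiter-Glo luminescence after 48 h drug exposure at 37 °C; 500 cells/well, 1536-well format, pin-tool compound addition; DMSO = 100%, media-only = 0% viability.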

A short description of assay [19]: Quantitative High-Throughput drug screen in 47 multiple myeloma cell lines against the NCATS MIPE library collection: JIM1_ECACC cell viability assay (AID 1918964). The method in brief:
as §1

Assay [20] is described as follows: Quantitative High-Throughput drug screen in 47 multiple myeloma cell lines against the NCATS MIPE library collection: EJM_DSMZ cell viability assay (AID 1918926; also: nearly all actives have a fitted effect of over 30% in size). The method in brief:
as §1
Potency is read from the fitted curve at half-maximal effect.

For `OCCCNc1cc(-c2ccnc(Nc3cccc(Cl)c3)n2)ccn1`, the Potency in [1] was 26.4 nM (active); in [2] it was 74.3 nM (active); in [3], 105 nM (active); in assay [4], 74.3 nM (active); in assay [5] it was 66.2 nM (active); in assay [6], 52.6 nM (active). For the same compound, the Potency was 46.9 nM (active) in assay [7]; 18.7 nM (active) in assay [8]; 52.6 nM (active) in assay [9]; 26.4 nM (active) in assay [10]; 93.5 nM (active) in assay [11]; 59 nM (active) in assay [12]. In addition, the Potency in [13] is 41.8 nM (active); in assay [14], 132 nM (active); in [15], 93.5 nM (active); in assay [16] it was 41.8 nM (active); in [17], 37.2 nM (active).
Regarding `Cc1c(NC(=O)OC[C@@H]2COCCN2)cn2ncnc(Nc3ccc4c(cnn4Cc4cccc(F)c4)c3)c12`, the Potency is 833 nM (active) in assay [1]; 3320 nM (active) in [2]; 11800 nM (active) in assay [4]; 18700 nM (active) in assay [5]; 14800 nM (active) in [6]; 1320 nM (active) in assay [9]. Besides, the Potency in assay [10] was 3320 nM (active); in [18], 20900 nM (active); in assay [15] it was 18700 nM (active); in assay [16], 1870 nM (active).
For `COc1cc2ncn(-c3cc(OCc4ccccc4C(F)(F)F)c(C(N)=O)s3)c2cc1OC`, the Potency in assay [1] was 7430 nM (active); in assay [2], 743 nM (active); in [4] it was 935 nM (active); in [5], 235 nM (active); in [6], 469 nM (active); in assay [7] it was 13200 nM (active). In addition, the Potency was 18700 nM (active) in [8]; 469 nM (active) in assay [9]; 296 nM (active) in assay [19]; 1180 nM (active) in assay [10]; 16600 nM (active) in assay [11]; 7430 nM (active) in assay [12]. Besides, the Potency in assay [18] is 132 nM (active); in [14], 833 nM (active); in [17] it was 1320 nM (active).
Take `COC(=O)Nc1nc2ccc(C(=O)c3ccc(F)cc3)cc2[nH]1`: the Potency in assay [1] is 418 nM (active); in [2], 296 nM (active); in [3] it was 418 nM (active); in [8] it was 264 nM (active); in assay [9], 590 nM (active); in [10] it was 418 nM (active). Moreover, the Potency in assay [11] was 2350 nM (active); in assay [14], 833 nM (active); in [17], 296 nM (active).
In the case of `Nc1nc(NCCNc2ncc(-n3ccnc3)c(-c3ccc(Cl)cc3Cl)n2)ccc1[N+](=O)[O-]`, the Potency in [1] is 1480 nM (active); in [20] it was 16600 nM (active); in [3], 11800 nM (active); in [8], 5260 nM (active); in assay [10], 1180 nM (active); in [11] it was 6620 nM (active). Further, the Potency in assay [13] is 1480 nM (active); in [16] it was 9350 nM (active). In assay [7], the Potency result is “inactive”.
Take `c1cc(-c2cnn3cc(-c4ccc(OCCN5CCCCC5)cc4)cnc23)ccn1`: the Potency in [1] is 2090 nM (active); in assay [3], 16600 nM (active); in [8], 1480 nM (active); in [9], 3720 nM (active); in [10], 1870 nM (active); in assay [12], 2960 nM (active). In addition, the values for the Potency in assay [13], in assay [14] and in assay [16] were 2960 nM (active), 16600 nM (active) and 2350 nM (active), respectively. Moreover, the Potency entry in [4], in assay [5], in [6], in assay [18] and in assay [15] was “inactive” throughout.
